Experiment [1] is described as follows: A CellTox Green Cytotoxicity Assay to monitor cytotoxicity in HEK293 cells - 40 hour (AID 1224871). Note: nearly all actives have a fitted effect of over 45% in size. Note: potency is the fitted concentration of half-maximal effect. The procedure, abridged:
(§1)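 Seeding of HEK293 cells together with cytotoxicity dye preceded a 5 h incubation at 37 C/5% CO2. Test compounds in DMSO were then added and fluorescence monitored across 40 h.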

Experiment [2] in a line: qHTS RealTime-Glo MT Cell Viability Assay in HEK293 cells - 16 hour (AID 1224872). Note: nearly all actives have a fitted effect of over 50% in size. Note: potency is the fitted concentration of half-maximal effect. The procedure, abridged:
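Cells + reagent dispensed (600 cells/well, HEK293) → 5 h at 37 C/5% CO2 → 23 nL compound in DMSO pinned → 40 h at 37 C → luminescence read at 0, 8, 16, 24, 32, 40 h.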

The nature of experiment [3]: qHTS RealTime-Glo MT Cell Viability Assay in HepG2 cells - 8 hour (AID 1224873). Note: nearly all actives have a fitted effect of over 55% in size. Note: potency is the fitted concentration of half-maximal effect. The procedure, abridged:
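HepG2 cells mixed with RealTime-Glo MT reagents (NanoLuc plus cell-permeant prosubstrate) were seeded at 600 cells/well, incubated 5 h at 37 C/5% CO2, then pinned with compounds in DMSO; nonlytic luminescence tracked viability during 40 h treatment.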
In general terms: qHTS replaces the single test concentration by a dilution series.

A short description of experiment [4]: qHTS RealTime-Glo MT Cell Viability Assay in HEK293 cells - 40 hour (AID 1224874). Note: nearly all actives have a fitted effect of over 50% in size. Note: potency is the fitted concentration of half-maximal effect. The conditions noted are these: RealTime-Glo luminescence; max response: stronger effect = lower value. The procedure, abridged:
(§2)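 Tox21 screen in HEK293 using RealTime-Glo MT chemistry, with cells and reagent co-dispensed. Luminescence proportional to viable cell number was captured at intervals during 40 h compound exposure at 37 C.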

A short description of experiment [5]: A CellTox Green Cytotoxicity Assay to monitor cytotoxicity in HEK293 cells - 24 hour (AID 1224875). Note: nearly all actives have a fitted effect of over 45% in size. Note: potency is the fitted concentration of half-maximal effect. The procedure, abridged:
as §1

Experiment [6] is described as follows: A CellTox Green Cytotoxicity Assay to monitor cytotoxicity in HepG2 cells - 16 hour (AID 1224876). Note: nearly all actives have a fitted effect of over 45% in size. Note: potency is the fitted concentration of half-maximal effect. The procedure, abridged:
(§3)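 Nonlytic assay: viable cells exclude the dye, so fluorescence scales with cell death. HepG2 at 600 cells/well, compounds added after 5 h, signal read across 40 h.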

The nature of experiment [7]: qHTS RealTime-Glo MT Cell Viability Assay in HepG2 cells - 32 hour (AID 1224877). Note: nearly all actives have a fitted effect of over 55% in size. Note: potency is the fitted concentration of half-maximal effect. The procedure, abridged:
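Real-time, nonlytic viability: 600 HepG2 cells/well mixed with NanoLuc enzyme plus prosubstrate; 5 h settle, compound (DMSO) added by pintool; luminescence monitored over 40 h at 37 C.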

Experiment [8] is described as follows: A CellTox Green Cytotoxicity Assay to monitor cytotoxicity in HepG2 cells - 24 hour (AID 1224878). Note: nearly all actives have a fitted effect of over 45% in size. Note: potency is the fitted concentration of half-maximal effect. The procedure, abridged: as §3
Experiment [9] in a line: A CellTox Green Cytotoxicity Assay to monitor cytotoxicity in HepG2 cells - 40 hour (AID 1224879). Note: nearly all actives have a fitted effect of over 40% in size. Note: potency is the fitted concentration of half-maximal effect. The procedure, abridged: as §3
A short description of experiment [10]: qHTS RealTime-Glo MT Cell Viability Assay in HEK293 cells - 0 hour (AID 1224880). The procedure, abridged:
as §2

Several values for one entry are separate records, joined by “and”; a condition that tells them apart may be missing. Equal entries are not always repeated. Inconclusive results are not listed. Unmarked numbers belong to inactive results. Activity calls are given as the source filed them. Calls come from the whole dose curve; as a rule, active = well fitted curve in the direction sought with a large enough effect in the repeat runs; inconclusive = weak or mixed curves; inactive = no such curve, though single readings can be large; an effect the other way counts as inactive or inconclusive.
% is set by controls: 0 for no effect and ±100 for the full control effect.

For `NC(=S)NC(N)=S`, the Potency result in experiment [1], in experiment [2], in [3], in experiment [5], in experiment [6] and in experiment [7] was “inactive” each time. Further, the Potency result in experiment [8], in [9] and in [10] was “inactive” throughout. The max response in experiment [4] was -1.4%.
Consider `CCC(CC)(CC(=O)Nc1cccc(/C=C/c2nc(C3CCC3)cs2)c1)C(=O)O`, for which the Potency result in [1], in experiment [2], in experiment [3], in [5], in [6] and in experiment [7] was “inactive” in each case. In addition, the Potency result in experiment [8] and in experiment [9] was “inactive” throughout. Also, the max response in [4] was -19.8%.
For `CC(C)(C)c1ccc(C(O)CCCN2CCC(C(O)(c3ccccc3)c3ccccc3)CC2)cc1` (configuration not stated), the Potency in [1] is 7.56 µM (active); in experiment [2], 6.74 µM (active); in experiment [3] it was 10.7 µM (active); in [4], 4.77 µM (active); in [5], 9.52 µM (active); in [6] it was 10.7 µM (active). Moreover, the Potency in [7] is 5.35 µM (active); in experiment [8], 8.49 µM (active); in experiment [9], 5.35 µM (active).
For `O=C(O)c1cc(=O)c2ccccc2o1`, the Potency entry in experiment [1], in [2], in experiment [3], in experiment [5], in experiment [6] and in [7] was “inactive” in each case. Moreover, the Potency result in experiment [8], in [9] and in experiment [10] was “inactive” in each case. Also, in experiment [4], the max response is 1.84%.
Consider `CC1(C)CC(O)CC(C)(C)N1`, for which the Potency entry in experiment [1], in experiment [2], in experiment [3], in experiment [5], in experiment [6] and in experiment [7] was “inactive” in each case. The Potency entry in [8], in experiment [9] and in [10] was “inactive” each time. The max response in experiment [4] is -4.64%.
On to `Clc1sc(Cl)c(Cl)c1Cl`, for which the Potency result in experiment [1], in [2], in experiment [3], in experiment [5], in experiment [6] and in experiment [7] was “inactive” each time. Moreover, the Potency result in [8], in experiment [9] and in experiment [10] was “inactive” each time. Also, the max response in [4] is 7.4%.
For `CCCCCCCCCCCCCC[N+](C)(C)Cc1ccccc1`, the Potency in [1] was 24.9 µM (active) and 19 µM (active) and 15.8 mM (active); in experiment [2] it was 19.8 µM (active) and 9.52 µM (active) and 12.6 mM (active); in experiment [3] it was 55.8 µM (active) and 21.3 µM (active); in experiment [4] it was 3.14 µM (active) and 3.01 µM (active) and 1.58 mM (active); in experiment [5] it was 39.5 µM (active) and 21.3 µM (active) and 17.8 mM (active); in experiment [6], 49.7 µM (active) and 23.9 µM (active) and 17.8 mM (active). Moreover, the Potency in experiment [7] is 24.9 µM (active) and 13.4 µM (active); in experiment [8] it was 39.5 µM (active) and 16.9 µM (active) and 17.8 mM (active); in [9], 22.2 µM (active) and 15.1 µM (active) and 14.1 mM (active). Moreover, in experiment [10], the Potency result is “inactive”.
On to `CC(C)(c1cc(Br)c(OCC(Br)CBr)c(Br)c1)c1cc(Br)c(OCC(Br)CBr)c(Br)c1` (configuration not stated), for which the Potency result in experiment [1], in experiment [2], in [3], in [5], in [6] and in experiment [7] was “inactive” in each case. Also, the Potency result in [8], in [9] and in [10] was “inactive” each time. Moreover, in experiment [4], the max response is -0.358%.
For `CCOc1ccc2ccccc2c1C(=O)N[C@@H]1C(=O)N2[C@@H]1SC(C)(C)[C@@H]2C(=O)O`, the Potency entry in experiment [1], in experiment [2], in experiment [3], in [5], in experiment [6] and in [7] was “inactive” throughout. In addition, the Potency result in experiment [8], in experiment [9] and in experiment [10] was “inactive” in each case. Further, the max response in experiment [4] is 1.12%.
For `C=C(CC)C(=O)c1ccc(OCC(=O)O)c(Cl)c1Cl`, the Potency entry in experiment [1], in [2], in experiment [3], in [5], in experiment [6] and in experiment [7] was “inactive” throughout. Besides, the Potency result in experiment [8], in experiment [9] and in [10] was “inactive” throughout. Further, in experiment [4], the max response is -6.17% and 15.5%.
`CCCCOC(=O)CO`: the Potency entry in [1], in [2], in experiment [3], in experiment [5], in experiment [6] and in experiment [7] was “inactive” in each case. Moreover, the Potency entry in experiment [8], in [9] and in [10] was “inactive” in each case. For the same compound, in [4], the max response is -0.491%.
In the case of `Nc1ccc(NCCO)c([N+](=O)[O-])c1`, the Potency entry in [1], in experiment [2], in experiment [3], in [5], in experiment [6] and in experiment [7] was “inactive” in each case. Moreover, the Potency result in [8], in experiment [9] and in experiment [10] was “inactive” in each case. Further, the max response in [4] is 0.226%.
`O=[N+]([O-])c1ccc(F)c(Cl)c1`: the Potency result in [1], in experiment [2], in experiment [3], in experiment [5], in [6] and in experiment [7] was “inactive” in each case. In addition, the Potency entry in experiment [8], in experiment [9] and in [10] was “inactive” in each case. Moreover, the max response in [4] was 14.6%.
`Cc1ccc(C(C)C)cc2c(C)ccc1-2`: the Potency entry in experiment [1], in experiment [2], in experiment [3], in [5], in [6] and in experiment [7] was “inactive” throughout. Also, the Potency entry in experiment [8], in experiment [9] and in experiment [10] was “inactive” each time. Further, the max response in experiment [4] is -5.67%.
As to `CCO[Si](OCC)(OCC)OCC`, the Potency entry in experiment [1], in experiment [2], in experiment [3], in [5], in [6] and in [7] was “inactive” throughout. Besides, the Potency entry in experiment [8], in experiment [9] and in [10] was “inactive” in each case. The max response in [4] is 3.28%.
In the case of `O=C1c2ccccc2C(=O)N1SC1CCCCC1`, the Potency in experiment [1] was 12.3 µM (active) and 21.9 µM (active); in [2], 34.6 µM (active) and 38.9 µM (active); in experiment [3], 38.9 µM (active); in [4], 21.9 µM (active) and 38.9 µM (active); in experiment [5], 13.8 µM (active) and 34.7 µM (active); in [6], 43.6 µM (active). Further, the Potency was 43.6 µM (active) in experiment [7], 21.9 µM (active) in experiment [8] and 24.5 µM (active) in experiment [9]. The Potency entry in experiment [10] was “inactive”.
As for `c1ccc(SSc2ccccc2)cc1`, the Potency entry in [1], in experiment [2], in [3], in experiment [5], in [6] and in experiment [7] was “inactive” each time. Moreover, the Potency entry in [8] and in experiment [9] was “inactive” throughout. In addition, the max response in experiment [4] was -15.4%.

For the origin of these results see PubChem BioAssay (Tox21).
